For 40 molecules, Potency and activation results are on record in PubChem BioAssay (Tox21).

SMILES strings stand for the structures. Inconclusive results are not listed. Entries that show only a call come without a potency. Activity calls are given as the source filed them. Calls come from the whole dose curve.

Sequence of Progesterone receptor (Homo sapiens) (P06401 whole entry, looked up): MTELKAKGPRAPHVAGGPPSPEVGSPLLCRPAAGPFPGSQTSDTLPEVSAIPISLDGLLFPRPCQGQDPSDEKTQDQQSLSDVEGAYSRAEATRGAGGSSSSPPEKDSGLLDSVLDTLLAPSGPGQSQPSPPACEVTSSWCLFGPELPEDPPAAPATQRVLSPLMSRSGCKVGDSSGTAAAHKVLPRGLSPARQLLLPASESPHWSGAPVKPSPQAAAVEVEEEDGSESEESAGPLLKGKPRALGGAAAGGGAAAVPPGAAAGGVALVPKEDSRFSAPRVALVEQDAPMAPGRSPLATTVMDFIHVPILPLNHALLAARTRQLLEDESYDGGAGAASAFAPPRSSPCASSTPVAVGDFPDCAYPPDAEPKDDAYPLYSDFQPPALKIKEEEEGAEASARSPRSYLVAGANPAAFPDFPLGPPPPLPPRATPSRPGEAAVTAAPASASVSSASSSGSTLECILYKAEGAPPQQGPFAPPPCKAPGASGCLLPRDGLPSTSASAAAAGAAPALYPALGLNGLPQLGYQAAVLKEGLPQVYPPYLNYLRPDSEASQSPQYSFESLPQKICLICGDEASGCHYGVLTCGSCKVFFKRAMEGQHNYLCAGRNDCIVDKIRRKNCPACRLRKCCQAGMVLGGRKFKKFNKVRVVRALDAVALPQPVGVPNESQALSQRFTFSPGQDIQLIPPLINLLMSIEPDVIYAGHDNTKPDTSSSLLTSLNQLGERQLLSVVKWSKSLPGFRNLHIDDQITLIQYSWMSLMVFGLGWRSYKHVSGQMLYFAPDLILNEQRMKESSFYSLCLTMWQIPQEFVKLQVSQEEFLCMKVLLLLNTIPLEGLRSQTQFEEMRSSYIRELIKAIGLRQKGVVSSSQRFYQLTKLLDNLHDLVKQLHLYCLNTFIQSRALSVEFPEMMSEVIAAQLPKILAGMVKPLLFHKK

For the assay, the target named is Progesterone receptor (Homo sapiens) (UniProt P06401). Kind of assay: qHTS assay to identify small molecule agonists of the progesterone receptor (PR) signaling pathway (AID 1346784). Note: nearly all actives have a fitted effect of over 30% in size. The conditions noted are these: PR-UAS-bla HEK293T, beta-lactamase FRET ratio, 16 h; series mostly up to 92.4 µM. An excerpt:
U.S. Tox21 Program National Center for Advancing Translational Sciences [NCATS] NIH Chemical Genomics Center [NCGC] U.S. Environmental Protection Agency [EPA] National Institutes of Environmental Health Sciences [NIEHS] National Toxicology Program [NTP] U.S. Food and Drug Administration [FDA] […] Endocrine disrupting chemicals (EDCs) and their interactions with steroid hormone receptors like PR causes disruption of normal endocrine function. To identify the compounds that activate PR signaling, a PR-UAS-bla GripTite cell line i.e. PR-UAS-bla HEK 293T (Invitrogen, Carlsbad, CA, USA) containing a beta-lactamase reporter gene under the control of an Upstream Activator Sequence (UAS) was used to screen Tox21 10K compound library.
Tox21 Assay Protocol Summary: PR-UAS-bla HEK 293T cells were dispensed at 3,000 cells/5 uL of assay medium containing 2% charcoal stripped FBS per well into black wall/clear-bottom 1536-well plates using a Multidrop Combi (ThermoFisher Scientific, Waltham, MA) dispenser. After the assay plates were incubated at a 37C and 5% CO2 for 6hr, 23 nL of compounds dissolved in DMSO, positive controls or DMSO only was transferred to the assay plate by a Pintool station (Kalypsys, San Diego, CA). The plates were incubated at 37C and 5% CO2 for 16hr. Then 1 uL of LiveBLAzer B/G FRET substrate was added using a BioRAPTR FRD (Flying Reagent Dispenser, Aurora Discovery, San Diego, CA). After the plates were incubated at room temperature for 2 hours, fluorescence intensity was measured by an Envision plate reader (PerkinElmer, Shelton, CT).
(In qHTS, concentration-response curves come from the screen itself.)
For `C=CCCCCCCCC`, the Potency entry is “inactive”. On the same count and under the same terms, in the case of `CCCC(=O)Nc1ccc(OCC(O)CNC(C)C)c(C(C)=O)c1` (stereo not given) it was “inactive”; in that of `CC1(C)Oc2ccc(C#N)cc2[C@@H](N2CCCC2=O)[C@@H]1O`, “inactive”; in that of `CN(C)CC/C=C1/c2ccccc2COc2ccc(CC(=O)O)cc21`, “inactive”. The same measure, in the same setting: in the case of `C=C(C)C1CC=C(C)C(=O)C1` (stereo not given) it was “inactive”; in that of `CC(C)COC(=O)c1ccccc1`, “inactive”; in that of `CCCCSCCCC`, “inactive”. The same measure, in the same setting: for `CCCSSCCC` the value was “inactive”; for `CC(C)NCC(O)c1ccc2ccccc2c1` (stereo not given), “inactive”. With `CC(C)C[C@@H]1[C@H](c2ccccc2)OC(=O)N1CCCN1CCCCCC1`, the Potency result was “inactive”.

Consider `O=C1c2ccccc2C(=O)c2cc(Cl)ccc21`, for which the activation is 2.34% [at 8.39 µM] (inactive). `COC(=O)CCCCC(CCSS/C(CCO)=C(\C)N(C=O)Cc1cnc(C)nc1N)SC(C)=O` (stereo not given): the Potency result was “inactive”. Still for that read-out and setting: for `COc1ccc2c(c1)c1c3n2CCN(C)C3=NCC1` the value was “inactive”; for `C/C(=C1\CCOC(=O)S1)N(C=O)Cc1cnc(C)nc1N`, “inactive”; for `CCCCCCC1(C)CCC(=O)O1` (stereo not given), “inactive”.

With `O=C(CN1CCNCC1)NC1CCCCC1`, the Potency result is “inactive”. The same measure, in the same setting: for `OCC(O)CN1CCN(c2ccccc2)CC1` (stereo not given) the value was “inactive”; for `ONc1ccccc1`, “inactive”; for `CC(Oc1cc(Cl)ccc1Cl)C(=O)O` (stereo not given), “inactive”.

With `CC(C)=CCC/C(C)=C/COC=O`, the Potency result is “inactive”. As to `CCOC(=O)CC1(C)OCC(C)O1` (stereo not given), the Potency entry is “inactive”. Still for that read-out and setting: in the case of `O=C(O)CONC(=O)c1ccccc1` it was “inactive”; in that of `C=C(C)[C@@H]1CC=C(C)C(=O)C1`, “inactive”.

Regarding `O=Cc1cc2ccccc2o1`, the Potency entry was “inactive”.

Turning to `COc1cc2c(cc1OC)C(=O)C(CC1CCN(Cc3ccccc3)CC1)C2` (stereo not given), the Potency entry is “inactive”. Still for that read-out and setting: for `COCCc1ccccn1` the value was “inactive”; for `CCN1CCCC1CN` (stereo not given), “inactive”. For `Cc1ncc([N+](=O)[O-])n1CC(C)O` (stereo not given), the Potency entry is “inactive”. Same read-out and setting: for `OC[C@H]1O[C@@H](O[C@@H]2[C@@H](CO)O[C@](O)(CO)[C@H]2O)[C@H](O)[C@@H](O)[C@H]1O` the value was “inactive”; for `Cc1c(NC(=O)c2cccnc2)c(=O)n(-c2ccccc2)n1C`, “inactive”; for `CCCCCCCCCCCCCCCCCC#N`, “inactive”. `CC1CCc2c(N3CCC(O)CC3)c(F)cc3c(=O)c(C(=O)O)cn1c23` (stereo not given): the Potency entry is “inactive”.

For `C=C(C)c1cccc(C(C)(C)N=C=O)c1`, the Potency entry is “inactive”. For `OC[C@@H](O)C(O)[C@@H](O)CO` (stereo not given in full), the Potency result was “inactive”. `CC(C)CCOC(=O)c1ccccc1`: the Potency entry was “inactive”. Still for that read-out and setting: for `CN(C)CCCCl` the value was “inactive”. On the same count and under the same terms, in the case of `O=C(O)[C@H](O)c1ccccc1` it was “inactive”; in that of `CC(=O)CC(=O)Nc1ccc(C)cc1C`, “inactive”. Still for that read-out and setting: for `CC(C)c1ccc(C=O)cc1` the value was “inactive”; for `COC(C)(OC)OC`, “inactive”.
